Source: the supplement of paper PMC11732987, “Enantioselective OTUD7B fragment discovery through chemoproteomics screening and high-throughput optimisation” (Communications Chemistry, 2025)

Legend:
Experiment in all cases: log2 ratio of Biotin-Ahx-Ub-VS probe labelling (fragment/DMSO); higher = less target engagement (more negative = stronger competition), active = hit call of the paper (q ≤ 0.05, log2 ratio ≤ -1)
Conditions in all cases: compound concentration: 200 uM; treatment time: 3 h
[1] = molecular target: T1, OTUD6B (UniProt Q8N6M0)
T1 sequence (whole entry): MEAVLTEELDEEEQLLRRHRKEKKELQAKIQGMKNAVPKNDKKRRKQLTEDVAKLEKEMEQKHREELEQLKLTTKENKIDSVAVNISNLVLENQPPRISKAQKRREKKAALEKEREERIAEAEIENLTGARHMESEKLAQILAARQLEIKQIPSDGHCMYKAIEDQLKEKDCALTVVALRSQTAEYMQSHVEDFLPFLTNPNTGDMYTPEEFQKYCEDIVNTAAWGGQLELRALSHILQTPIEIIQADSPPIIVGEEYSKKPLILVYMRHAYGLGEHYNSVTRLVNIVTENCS
Procedure, shortened: (§1)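 HEK293T lysate (495 µg per sample, in Tris/CHAPS/IGEPAL buffer with protease inhibitors) was treated in triplicate with fragment at 200 µM or with DMSO for 3 h. It was then treated with Biotin-Ahx-Ub-VS (0.5 µM final) for 1 h. Labelled DUBs were NeutrAvidin-enriched, digested with LysC and trypsin, and run by diaPASEF LC-MS/MS. Spectronaut label-free quantities were global-median-normalised. Values are average log2 ratios fragment/DMSO by unpaired t-test, using proteins with ≥2 unique peptides.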

[2] = molecular target: T2, OTUD7B (UniProt Q6GQQ9)
T2 sequence (whole entry): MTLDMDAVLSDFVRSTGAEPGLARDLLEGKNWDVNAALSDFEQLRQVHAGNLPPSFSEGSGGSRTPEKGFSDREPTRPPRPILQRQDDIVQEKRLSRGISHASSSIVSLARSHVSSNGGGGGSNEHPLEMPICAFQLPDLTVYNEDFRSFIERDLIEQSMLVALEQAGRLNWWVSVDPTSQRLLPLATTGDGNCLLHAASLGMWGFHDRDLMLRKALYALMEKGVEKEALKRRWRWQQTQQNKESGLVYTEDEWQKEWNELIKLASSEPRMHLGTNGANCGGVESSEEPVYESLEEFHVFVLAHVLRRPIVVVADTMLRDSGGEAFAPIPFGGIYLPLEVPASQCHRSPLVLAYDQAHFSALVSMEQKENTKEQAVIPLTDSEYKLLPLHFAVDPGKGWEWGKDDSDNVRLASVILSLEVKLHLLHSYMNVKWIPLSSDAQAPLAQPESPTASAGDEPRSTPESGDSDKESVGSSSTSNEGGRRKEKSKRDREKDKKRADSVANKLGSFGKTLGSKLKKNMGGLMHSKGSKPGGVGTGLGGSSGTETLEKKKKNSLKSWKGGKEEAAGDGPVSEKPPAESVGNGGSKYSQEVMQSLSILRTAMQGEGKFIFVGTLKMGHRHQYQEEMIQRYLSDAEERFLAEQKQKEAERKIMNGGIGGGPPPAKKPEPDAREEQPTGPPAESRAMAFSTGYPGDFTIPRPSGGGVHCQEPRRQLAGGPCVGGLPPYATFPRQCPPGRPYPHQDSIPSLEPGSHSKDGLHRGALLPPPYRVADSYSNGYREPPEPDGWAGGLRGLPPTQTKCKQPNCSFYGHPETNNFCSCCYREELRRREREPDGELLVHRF
Procedure, shortened: as §1

[3] = molecular target: PRPF8 (UniProt Q6P2Q9)
Procedure, shortened: as §1

[4] = molecular target: T3, PSMD7 (UniProt P51665)
T3 sequence (whole entry): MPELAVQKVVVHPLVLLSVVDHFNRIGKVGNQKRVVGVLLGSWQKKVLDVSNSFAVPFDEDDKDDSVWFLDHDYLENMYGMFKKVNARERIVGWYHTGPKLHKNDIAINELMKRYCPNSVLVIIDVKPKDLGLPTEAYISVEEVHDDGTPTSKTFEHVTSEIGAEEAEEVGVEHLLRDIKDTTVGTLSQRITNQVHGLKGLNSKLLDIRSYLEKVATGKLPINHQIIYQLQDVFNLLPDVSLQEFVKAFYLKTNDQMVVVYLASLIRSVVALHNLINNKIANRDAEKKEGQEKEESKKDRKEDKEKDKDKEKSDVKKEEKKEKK
Procedure, shortened: as §1

[5] = molecular target: UCHL1 (UniProt P09936)
Procedure, shortened: as §1

[6] = molecular target: T4, UCHL3 (UniProt P15374)
T4 sequence (whole entry): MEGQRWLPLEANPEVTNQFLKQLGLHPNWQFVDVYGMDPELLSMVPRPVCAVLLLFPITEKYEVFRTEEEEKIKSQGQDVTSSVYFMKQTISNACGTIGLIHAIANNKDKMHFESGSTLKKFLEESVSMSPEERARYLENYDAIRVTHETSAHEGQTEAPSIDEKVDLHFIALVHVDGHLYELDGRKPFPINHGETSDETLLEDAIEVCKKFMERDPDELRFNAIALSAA
Procedure, shortened: as §1

[7] = molecular target: T5, UCHL5 (UniProt Q9Y5K5)
T5 sequence (whole entry): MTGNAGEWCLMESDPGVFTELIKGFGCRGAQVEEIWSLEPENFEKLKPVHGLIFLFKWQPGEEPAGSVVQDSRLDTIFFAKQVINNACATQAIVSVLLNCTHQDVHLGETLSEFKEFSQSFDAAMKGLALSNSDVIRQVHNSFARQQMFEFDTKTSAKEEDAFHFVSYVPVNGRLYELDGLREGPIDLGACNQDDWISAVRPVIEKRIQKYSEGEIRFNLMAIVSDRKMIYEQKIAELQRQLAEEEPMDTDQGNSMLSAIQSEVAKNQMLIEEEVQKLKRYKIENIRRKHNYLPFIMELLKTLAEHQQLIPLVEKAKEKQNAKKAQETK
Procedure, shortened: as §1

[8] = molecular target: USP10 (UniProt Q14694)
Procedure, shortened: as §1

[9] = molecular target: T6, USP15 (UniProt Q9Y4E8)
T6 sequence (whole entry): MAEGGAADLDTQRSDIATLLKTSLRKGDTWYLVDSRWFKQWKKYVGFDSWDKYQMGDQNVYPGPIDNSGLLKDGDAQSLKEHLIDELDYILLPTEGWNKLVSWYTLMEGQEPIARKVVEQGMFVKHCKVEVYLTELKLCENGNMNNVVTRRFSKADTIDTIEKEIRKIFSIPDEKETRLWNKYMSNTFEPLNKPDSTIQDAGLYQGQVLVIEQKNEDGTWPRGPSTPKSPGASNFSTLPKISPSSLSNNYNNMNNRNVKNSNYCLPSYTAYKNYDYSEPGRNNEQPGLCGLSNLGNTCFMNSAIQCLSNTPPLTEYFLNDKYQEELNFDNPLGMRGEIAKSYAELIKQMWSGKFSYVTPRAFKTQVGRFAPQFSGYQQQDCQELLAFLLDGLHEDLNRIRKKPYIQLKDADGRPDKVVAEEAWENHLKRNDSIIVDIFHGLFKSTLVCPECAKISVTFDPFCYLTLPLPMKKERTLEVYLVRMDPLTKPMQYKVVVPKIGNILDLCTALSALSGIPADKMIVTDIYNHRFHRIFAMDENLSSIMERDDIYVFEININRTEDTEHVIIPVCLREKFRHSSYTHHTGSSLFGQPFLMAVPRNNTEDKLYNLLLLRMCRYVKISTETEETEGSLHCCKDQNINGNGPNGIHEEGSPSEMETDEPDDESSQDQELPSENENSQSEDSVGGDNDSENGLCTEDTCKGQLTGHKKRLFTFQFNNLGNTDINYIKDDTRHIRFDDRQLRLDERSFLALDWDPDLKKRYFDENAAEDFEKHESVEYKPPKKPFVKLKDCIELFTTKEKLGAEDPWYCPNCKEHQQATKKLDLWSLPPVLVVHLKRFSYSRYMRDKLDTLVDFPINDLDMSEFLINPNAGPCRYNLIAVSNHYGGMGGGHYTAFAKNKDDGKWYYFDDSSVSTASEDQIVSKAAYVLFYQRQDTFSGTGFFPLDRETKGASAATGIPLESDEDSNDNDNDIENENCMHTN
Procedure, shortened: as §1

[10] = molecular target: USP16 (UniProt Q9Y5T5)
Procedure, shortened: as §1

Measured: log2 ratio of Biotin-Ahx-Ub-VS probe labelling

Sequence of UCHL1 (P09936 whole entry, looked up): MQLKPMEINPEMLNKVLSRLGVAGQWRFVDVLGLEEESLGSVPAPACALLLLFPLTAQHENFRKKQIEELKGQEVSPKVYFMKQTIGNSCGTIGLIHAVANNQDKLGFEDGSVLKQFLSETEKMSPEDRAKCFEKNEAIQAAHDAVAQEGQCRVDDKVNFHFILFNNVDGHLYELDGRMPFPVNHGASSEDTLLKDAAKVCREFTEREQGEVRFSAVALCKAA
Sequence of USP10 (Q14694 whole entry): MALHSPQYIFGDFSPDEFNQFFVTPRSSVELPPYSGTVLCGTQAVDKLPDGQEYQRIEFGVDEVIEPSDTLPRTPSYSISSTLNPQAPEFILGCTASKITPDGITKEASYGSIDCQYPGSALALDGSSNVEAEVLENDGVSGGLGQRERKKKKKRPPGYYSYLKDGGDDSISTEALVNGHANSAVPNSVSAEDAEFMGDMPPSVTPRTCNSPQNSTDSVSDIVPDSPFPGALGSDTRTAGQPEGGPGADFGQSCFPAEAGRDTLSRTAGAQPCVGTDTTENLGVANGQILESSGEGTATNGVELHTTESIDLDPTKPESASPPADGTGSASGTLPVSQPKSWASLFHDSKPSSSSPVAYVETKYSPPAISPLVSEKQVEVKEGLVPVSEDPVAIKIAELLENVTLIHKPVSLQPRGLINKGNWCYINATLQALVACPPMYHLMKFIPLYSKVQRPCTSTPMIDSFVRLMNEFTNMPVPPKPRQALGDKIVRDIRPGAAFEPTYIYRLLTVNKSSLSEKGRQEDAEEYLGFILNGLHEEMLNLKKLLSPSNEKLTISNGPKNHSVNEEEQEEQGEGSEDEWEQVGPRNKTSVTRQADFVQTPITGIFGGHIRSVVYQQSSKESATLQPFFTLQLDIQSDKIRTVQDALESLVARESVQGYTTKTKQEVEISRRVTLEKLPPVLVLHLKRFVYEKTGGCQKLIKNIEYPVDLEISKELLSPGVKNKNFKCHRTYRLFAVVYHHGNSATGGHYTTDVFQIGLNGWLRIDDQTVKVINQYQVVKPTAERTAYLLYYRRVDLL
Sequence of USP16 (Q9Y5T5 whole entry, looked up): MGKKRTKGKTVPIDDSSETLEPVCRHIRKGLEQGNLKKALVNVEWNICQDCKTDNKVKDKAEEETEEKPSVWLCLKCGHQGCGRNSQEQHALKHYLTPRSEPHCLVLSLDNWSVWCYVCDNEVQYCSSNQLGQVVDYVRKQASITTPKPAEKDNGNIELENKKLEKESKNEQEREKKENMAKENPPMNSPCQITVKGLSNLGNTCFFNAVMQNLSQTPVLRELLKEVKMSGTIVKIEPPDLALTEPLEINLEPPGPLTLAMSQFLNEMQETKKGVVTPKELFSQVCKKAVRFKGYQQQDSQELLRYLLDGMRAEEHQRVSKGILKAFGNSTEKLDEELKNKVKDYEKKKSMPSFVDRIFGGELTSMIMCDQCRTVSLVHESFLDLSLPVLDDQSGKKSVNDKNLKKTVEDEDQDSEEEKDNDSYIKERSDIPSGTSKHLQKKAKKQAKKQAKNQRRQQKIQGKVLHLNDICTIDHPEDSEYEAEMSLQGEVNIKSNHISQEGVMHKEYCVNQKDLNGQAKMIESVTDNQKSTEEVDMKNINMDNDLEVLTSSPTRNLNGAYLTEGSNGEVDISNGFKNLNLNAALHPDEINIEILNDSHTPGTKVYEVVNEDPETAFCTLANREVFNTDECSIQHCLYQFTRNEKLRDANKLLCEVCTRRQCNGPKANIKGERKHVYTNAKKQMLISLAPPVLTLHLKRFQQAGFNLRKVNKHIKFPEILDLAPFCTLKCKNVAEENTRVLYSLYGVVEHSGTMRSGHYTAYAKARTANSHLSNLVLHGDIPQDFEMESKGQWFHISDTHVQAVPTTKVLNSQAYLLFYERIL

COCC[C@@H](NC(=O)CCl)c1ccccc1
active: [5] -1.4
inactive: [1] 0.0947 | [2] -0.357 | [3] -0.103 | [4] -0.216 | [6] 0.334 | [7] -0.0927 | [8] 0.0397 | [9] -0.00696 | [10] -0.303
